Assay outcomes (PubChem BioAssay)
In the library only some 17% were active in any assay of this set; here they are far more common.
DT40 TDP1 CPT: DT40-hTDP1 cell growth loss with CPT; chicken DT40 Tdp1-/-;hTDP1 cells + 20 nM CPT, ATP luminescence, 48 h; Potency, µM (doses to about 46.2 µM), for inactives: at the top dose activity change, negative = growth inhibition, most hits filed as inhibitors; hit rate 12% among 420,000; AID 686979; note: % is set by controls: 0 for no effect and ±100 for the full control effect; nearly all actives have a fitted effect of over 55% in size
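Cell growth measured by CellTiter-Glo luminescence after a minimum 48 h, 37 C compound exposure with 20 nM CPT in Tdp1-knockout DT40 cells stably expressing hTDP1, seeded 400/well; qHTS titration format.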
TDP1 inh: blocks human tyrosyl-DNA phosphodiesterase 1. Q9NUW8. recombinant TDP1, AlphaScreen DNA substrate cleavage. Potency, µM (highest dose often 130 µM), for inactives: top-dose activity change, negative = inhibition, actives largely listed as inhibitors. hit rate 0.28% among 350,000. AID 485290; note: % is set by controls: 0 for no effect and ±100 for the full control effect; nearly all actives have a fitted effect of over 40% in size
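Signal: AlphaScreen proximity between streptavidin donor and anti-FITC acceptor beads on intact substrate. Reaction: Tdp1 1 nM, substrate 15 nM final, 5 min RT after 15 min compound preincubation.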
ClpP mod: qHTS Assay for Activators of ClpP | Potency, µM (top dose mostly 57.5 µM), without a hit: at the highest dose activity change, negative = active | AID 651965, 2013 | hit rate 1.9% among 340,000 | ATP-dependent Clp protease proteolytic subunit (Bacillus subtilis (strain 168)), P80244 | purified B. subtilis ClpP, FRET peptide cleavage, 20 min; active = well fitted falling curve with a large enough effect; inconclusive = small, poorly fitted or top-dose-only effect; inactive = no such curve, though single readings can be large or run the other way; note: the source files actives as falling curves though it sought activators and does not explain the sign; nearly all actives have a fitted effect of over 65% in size
Target sequence (P80244 whole entry, looked up): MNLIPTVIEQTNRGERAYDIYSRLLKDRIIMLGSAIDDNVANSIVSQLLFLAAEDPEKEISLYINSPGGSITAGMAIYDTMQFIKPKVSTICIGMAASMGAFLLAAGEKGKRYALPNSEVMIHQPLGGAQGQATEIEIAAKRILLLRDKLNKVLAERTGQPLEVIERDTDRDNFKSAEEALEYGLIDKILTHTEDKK
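FRET quenching reversal measured ClpP activation: 10 microg/mL B. subtilis ClpP at pH 8 with the FRET-FV decapeptide, read at 430 nm after 320 nm excitation. The 20-min minus 0-min signal was scaled between DMSO/no-enzyme wells and ADEP (5.8 microM final).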
DT40 TDP1 no CPT: qHTS for Inhibitors of human tyrosyl-DNA phosphodiesterase 1 (TDP1): qHTS in cells in absence of CPT; DT40 Tdp1-/- hTDP1 cells, no CPT, ATP luminescence, 48 h; Potency, µM (top dose mostly 46.2 µM), inactives show at the highest dose activity change, negative = growth inhibition, hits mostly inhibitors; hit rate 15% among 420,000; AID 686978, 2013; note: % is set by controls: 0 for no effect and ±100 for the full control effect; nearly all actives have a fitted effect of over 55% in size
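A cellular qHTS used chicken DT40 cells lacking endogenous Tdp1 but carrying stably transfected human TDP1. Compounds were applied without camptothecin, and cell growth kinetics were judged by ATP-dependent luminescence after ≥48 hr.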
Active calls of the source: *; u = inconclusive; x = not tested or not shown; [ ] = dose if it differs, or a comment. Unless noted, calls come from the whole dose curve; as a rule, active = well fitted curve in the direction sought with a large enough effect; inconclusive = small, poorly fitted or top-dose-only effect, or another doubt; inactive = no such curve, though single readings can be large; an effect the other way counts as inactive or inconclusive. Potency is the fitted concentration of half-maximal effect.

SMILES	DT40 TDP1 CPT	TDP1 inh	ClpP mod	DT40 TDP1 no CPT
COc1ccc(CNC(=O)C(=O)NCC(c2cccnc2)N2CCN(c3ccccc3F)CC2)cc1 (configuration not stated)	12µM*	1%	0%	18µM*
O=[N+]([O-])c1ccc(-c2nc(Nc3cccc(O)c3)c3ccccc3n2)cc1	16µM*	x	-1%	4.1µM*
CCCCN(C(=O)c1cccc(S(=O)(=O)N2CCN(Cc3ccccc3)CC2)c1)c1ccccc1	u	-17%	-2%	16µM*
CCN(CC)c1ccc(/C=C/c2ccncc2)cc1	0.18µM*	x	-1%	0.32µM*
CCn1c2ccccc2c2cc(/C=N/NC(=O)c3ccccc3)ccc21	15µM*	0%	22µM*	16µM*
CC(=O)NC1=C(Nc2ccc(N(C)C)cc2)C(=O)c2ccccc2C1=O	13µM*	9%	0%	u
Cc1cccc(-c2noc(-c3ccc(NC4CCCC4)c([N+](=O)[O-])c3)n2)c1	-25%	6%	0%	-26%
O=C(c1cnccn1)N1CCC2(CC1)CCN(c1ncccn1)CC2	-6%	x	x	-9%
Cc1ccc(C(=O)COC(=O)C2CC(=O)N(c3nc(-c4ccccc4)cs3)C2)cc1 (configuration not stated)	-17%	1%	0%	-14%
Cc1ccc(C(=O)c2cn(Cc3ccccc3)c3cc4c(cc3c2=O)OCCO4)cc1	21µM*	6%	0%	u
CCOC(=O)C1(CC2CCCCO2)CCN(Cc2nccn2-c2cccc(C)c2)CC1 (configuration not stated)	u	5%	-1%	u
O=C(Nc1ccccc1-c1ccccc1)C1CCCCC1	-11%	-2%	1%	-5%
CCCOc1ccccc1NC(=O)CC1Nc2ccccc2NC1=O (configuration not stated)	-9%	9%[56.1 µM]	-7%	-18%
O=C(CN1C(=O)C2(SCC(=O)N2c2cccc(Cl)c2)c2ccccc21)NC1CCCCC1 (configuration not stated)	16µM*	4%	2%	18µM*
CS(=O)(=O)Nc1cccc(C2=NN(C(=O)c3ccco3)C(c3ccco3)C2)c1 (configuration not stated)	16µM*	2%	-1%	u
COCCNC(=O)/C(C#N)=C/c1c(N2CCN(c3ccccc3)CC2)nc2c(C)cccn2c1=O	23µM*	x	x	u
CCOC(=O)N1CCN(c2ccc([N+](=O)[O-])cc2)CC1	u	3%	-2%	u
NC(=O)CN(c1ccc(Oc2ccccc2)cc1)S(=O)(=O)c1ccccc1	21µM*	2%	2%	u
CC(C)(C)OC(=O)C[C@@H]1C/C=C\C[C@@H](CC(=O)N(CCO)Cc2ccccc2)C(=O)N2CCC[C@@H]2COC1=O	-40%	0%	1%	-26%
O=C1OC2(CCCCC2)OC(=O)C1=CNc1ccc2c(c1)OCO2	-23%	4%	52%	-15%
Cc1ccc(-c2nnn(CC(=O)N3CCCc4ccccc43)n2)cc1	u	-2%	0%	-21%
CCCCCCNC(=O)N1C/C=C\C(c2ccc(OC)cc2)N(Cc2ccc(F)cc2)C(=O)C1 (configuration not stated)	u	4%	2%	23µM*
CCOc1cc(N2CCOCC2)c(OCC)cc1NC(=O)c1nc2nc(C)cc(C)n2n1	u	1%	-1%	23µM*
CN(C)S(=O)(=O)c1ccc(NC(=O)CCCNC(=O)c2ccc(Cl)cc2)cc1	-28%	x	2%	-16%
COc1cc(CNCc2ccccc2Cl)ccc1OCC(=O)NC1CCCCC1	u	5%	0%	u
SMILES	DT40 TDP1 CPT	TDP1 inh	ClpP mod	DT40 TDP1 no CPT
COc1ccc(C2=NN(C(=O)CSc3nc4ccccc4s3)C(c3ccc(OC)cc3)C2)cc1 (configuration not stated)	13µM*	3%	-9%	12µM*
COc1ccc(CNC(=O)c2cccc(-n3cnc4cccnc43)c2C)cc1	-29%	0%	-2%	-16%
CCCN(CCC)c1cc(C)nc2nc(-c3ccc(Cl)cc3)nn12	-12%	-7%	1%	-15%
Cc1ccc(-n2cc(CN3CCC(O)(c4ccccn4)CC3)c(-c3ccc(F)cc3)n2)cc1	u	9%	x	u
OC1CCN(c2c3c(nc4cc(-c5ccc(F)cc5)nn24)CCC3)CC1	16µM*	6%	-13%	u
CSc1ccc(C2c3c(oc4cc(C)cc(C)c4c3=O)C(=O)N2CCO)cc1 (configuration not stated)	u	0%	1%	23µM*
Cc1ccc(S(=O)(=O)N2CCCC(c3nnc4n3-c3ccccc3SC4)C2)cc1 (configuration not stated)	u	8%	-1%	15µM*
